In publication PMC8222333, “AsCas12a ultra nuclease facilitates the rapid generation of therapeutic cell medicines” one finds binding signal data, which are given here for 15 molecules.

First the molecules themselves.
B1: ATGT (dsDNA)
DNA 1: GCTATCTAGTGCTCAGTACGCACTGATGTAGGAAACTTCTGGCAGGACCAGGTCATGAGATCGGAAGAGCACACGTCTGAACTCCAGTCA
DNA 2: TGACTGGAGTTCAGACGTGTGCTCTTCCGATCTCATGACCTGGTCCTGCCAGAAGTTTCCTACATCAGTGCGTACTGAGCACTAGATAGC
RNA: AAUUUCUACUCUUGUAGAUAGGAAACUUCUGGCAGGACC
B2: CCGG (dsDNA)
DNA 1: B1 DNA 1 with A26C, T27C, T29G
DNA 2: B1 DNA 2 with A62C, A64G, T65G
RNA: B1 RNA
B3: CCTG (dsDNA)
DNA 1: B1 DNA 1 with A26C, T27C, G28T, T29G
DNA 2: B1 DNA 2 with A62C, C63A, A64G, T65G
RNA: B1 RNA
B4: CTCA (dsDNA)
DNA 1: B1 DNA 1 with A26C, G28C, T29A
DNA 2: B1 DNA 2 with A62T, C63G, T65G
RNA: B1 RNA
B5: CCTC (dsDNA)
DNA 1: B1 DNA 1 with A26C, T27C, G28T, T29C
DNA 2: B1 DNA 2 with A62G, C63A, A64G, T65G
RNA: B1 RNA
B6: CTGA (dsDNA)
DNA 1: B1 DNA 1 with A26C, T29A
DNA 2: B1 DNA 2 with A62T, T65G
RNA: B1 RNA
B7: CCTT (dsDNA)
DNA 1: B1 DNA 1 with A26C, T27C, G28T
DNA 2: B1 DNA 2 with C63A, A64G, T65G
RNA: B1 RNA
B8: CGGG (dsDNA)
DNA 1: B1 DNA 1 with A26C, T27G, T29G
DNA 2: B1 DNA 2 with A62C, A64C, T65G
RNA: B1 RNA
B9: CGTG (dsDNA)
DNA 1: B1 DNA 1 with A26C, T27G, G28T, T29G
DNA 2: B1 DNA 2 with A62C, C63A, A64C, T65G
RNA: B1 RNA
B10: CTCC (dsDNA)
DNA 1: B1 DNA 1 with A26C, G28C, T29C
DNA 2: B1 DNA 2 with A62G, C63G, T65G
RNA: B1 RNA
B11: CTAA (dsDNA)
DNA 1: B1 DNA 1 with A26C, G28A, T29A
DNA 2: B1 DNA 2 with A62T, C63T, T65G
RNA: B1 RNA
B12: CGTC (dsDNA)
DNA 1: B1 DNA 1 with A26C, T27G, G28T, T29C
DNA 2: B1 DNA 2 with A62G, C63A, A64C, T65G
RNA: B1 RNA
B13: CCCC (dsDNA)
DNA 1: B1 DNA 1 with A26C, T27C, G28C, T29C
DNA 2: B1 DNA 2 with A62G, C63G, A64G, T65G
RNA: B1 RNA
B14: CCTA (dsDNA)
DNA 1: B1 DNA 1 with A26C, T27C, G28T, T29A
DNA 2: B1 DNA 2 with A62T, C63A, A64G, T65G
RNA: B1 RNA
B15: CGTA (dsDNA)
DNA 1: B1 DNA 1 with A26C, T27G, G28T, T29A
DNA 2: B1 DNA 2 with A62T, C63A, A64C, T65G
RNA: B1 RNA

Substitutions are numbered along the chain they refer to.

In the first assay the target is dAsCas12a Ultra (Acidaminococcus sp., UniProt U2UMQ6 1-1307, M537R;F870L;D908A;E993A;D1235A). The experiment in a line: Spec-seq (native PAGE EMSA with sequencing of bound and unbound); 25 mM Tris-HCl pH 7.4, 150 mM KCl, 5 mM MgCl2, 10% glycerol, 1 mM DTT, 40 ng/uL salmon sperm DNA; 400 nM Cas12a, 480 nM crRNA, 50 nM library, 37 C 1 h; native PAGE at room temperature; high values mean tight binding. The settings on record: protein: recombinant. (In general: A gel shift assay detects complexes by their altered migration in electrophoresis.)
On to B1, for which the binding signal is -8.98 lnKA.
On the same count and under the same terms, the result for B2 reads -8.87 lnKA.
Still for that read-out and setting: the result for B3 reads -7.53 lnKA.
Still for that read-out and setting: the result for B4 reads -8.8 lnKA; that for B5, -6.9 lnKA; that for B6, -8.41 lnKA.
Consider B7, for which the binding signal is -8.97 lnKA.
As for B8, the binding signal is -8.98 lnKA.
Same read-out and setting: the result for B9 reads -9 lnKA; that for B10, -8.67 lnKA.
On the same count and under the same terms, the result for B11 reads -8.92 lnKA; that for B12, -8.54 lnKA.
On the same count and under the same terms, the result for B13 reads -8.74 lnKA; that for B14, -7.06 lnKA; that for B15, -8.71 lnKA.

The next assay concerns the target dAsCas12a S542R (Acidaminococcus sp., UniProt U2UMQ6 1-1307, S542R;D908A;E993A;D1235A). The assay is described as above. Particulars: protein: recombinant.
On to B1, for which the binding signal was -8.67 lnKA.
Same read-out and setting: the result for B2 reads -8.41 lnKA.
On to B3, for which the binding signal was -8.1 lnKA.
Still for that read-out and setting: the result for B4 reads -6.35 lnKA.
On the same count and under the same terms, as for B5, the figure is -7.68 lnKA.
Same read-out and setting: as for B6, the figure is -8.41 lnKA.
In the case of B7, the binding signal is -8.32 lnKA.
B9: the binding signal is -8.73 lnKA.
Same read-out and setting: the result for B10 reads -4.85 lnKA; that for B11, -8.47 lnKA.
Same read-out and setting: as for B12, the figure is -8.67 lnKA; as for B13, -4.35 lnKA; as for B14, -7.77 lnKA.
Same read-out and setting: as for B15, the figure is -8.4 lnKA.

In the next assay the target is d-enCas12a (Acidaminococcus sp., UniProt U2UMQ6 1-1307, E174R;S542R;K548R;D908A;E993A;D1235A). The description is as above. The settings on record: protein: recombinant.
As for B1, the binding signal was -5.72 lnKA.
Still for that read-out and setting: as for B2, the figure is -6.11 lnKA; as for B3, -5.7 lnKA.
For B4, the binding signal was -1.97 lnKA.
Still for that read-out and setting: the result for B5 reads -5.18 lnKA; that for B6, -5.63 lnKA; that for B7, -5.69 lnKA.
As to B8, the binding signal was -6.24 lnKA.
For the molecule B9, the binding signal is -4.4 lnKA.
Still for that read-out and setting: the result for B10 reads -0.91 lnKA; that for B11, -5.62 lnKA.
Regarding B12, the binding signal was -2.67 lnKA.
Same read-out and setting: the result for B13 reads -1.8 lnKA.
On to B14, for which the binding signal is -5.38 lnKA.
The same measure, in the same setting: the result for B15 reads -2.47 lnKA.

In another assay the target is d-enCas12a-Ultra (Acidaminococcus sp., UniProt U2UMQ6 1-1307, E174R;S542R;K548R;M537R;F870L;D908A;E993A;D1235A). Described as above. Particulars: protein: recombinant.
On to B1, for which the binding signal is -3.21 lnKA.
In the case of B2, the binding signal is -3.44 lnKA.
With B3, the binding signal is -3.13 lnKA.
Same read-out and setting: the result for B4 reads -0.439 lnKA; that for B5, -2.06 lnKA; that for B6, -3.17 lnKA.
The same measure, in the same setting: the result for B7 reads -3.27 lnKA; that for B8, -3.42 lnKA; that for B9, -1.51 lnKA.
On the same count and under the same terms, as for B10, the figure is -0.27 lnKA; as for B11, -3.05 lnKA.
Turning to B12, the binding signal is -0.615 lnKA.
With B13, the binding signal was -0.387 lnKA.
Still for that read-out and setting: as for B14, the figure is -2.2 lnKA.
The same measure, in the same setting: as for B15, the figure is -0.629 lnKA.

In a further assay the target is dAsCas12a E174R (Acidaminococcus sp., UniProt U2UMQ6 1-1307, E174R;D908A;E993A;D1235A). The assay is described as above. Particulars: protein: recombinant.
As for B3, the binding signal is -7.6 lnKA.
On the same count and under the same terms, the result for B4 reads -8.26 lnKA.
As to B5, the binding signal is -6.59 lnKA.
Same read-out and setting: the result for B7 reads -8.31 lnKA; that for B9, -8.98 lnKA; that for B10, -8.66 lnKA.
The same measure, in the same setting: as for B11, the figure is -8.64 lnKA.
The same measure, in the same setting: the result for B13 reads -8.52 lnKA; that for B14, -5.98 lnKA; that for B15, -8.37 lnKA.

The target of a further assay is dAsCas12a K548R (Acidaminococcus sp., UniProt U2UMQ6 1-1307, K548R;D908A;E993A;D1235A). The assay is described as above. Particulars: protein: recombinant.
B12: the binding signal is -8.4 lnKA.
